Measurements published in PubChem BioAssay (NCI).
Compounds without any hit were thinned out: in the full panel of roughly 83,000, 20% have a hit.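 Single-concentration screen, 48 h exposure, 96-well plates. Endpoint: percent growth. Below 10 = active.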 Unmarked numbers belong to inactive results. The source made the active and inactive calls.

How the values were obtained:
Test in all cases: NCI-60 one-dose screen, 48 h (100 = growth as untreated, 0 = no growth, -100 = all killed)
Conditions in all cases: 10 µM unless noted
SK-MEL-2 melanoma = system: SK-MEL-2 melanoma
EKVX NSCLC = system: EKVX NSCLC
UO-31 renal = system: UO-31 renal
TK-10 renal = system: TK-10 renal
ACHN renal = system: ACHN renal
CAKI-1 renal = system: CAKI-1 renal
A498 renal = system: A498 renal
CCRF-CEM leukemia = system: CCRF-CEM leukemia
MOLT-4 leukemia = system: MOLT-4 leukemia
SN12C renal = system: SN12C renal

Row | SMILES | growth (SK-MEL-2 melanoma) | growth (EKVX NSCLC) | growth (UO-31 renal) | growth (TK-10 renal) | growth (ACHN renal) | growth (CAKI-1 renal) | growth (A498 renal) | growth (CCRF-CEM leukemia) | growth (MOLT-4 leukemia) | growth (SN12C renal)
1 | O=C1/C(=C/c2ccc(OCCCOc3ccc(Cl)cc3)cc2)N=C2SCCCN12 | 98.4% | 47.6% | 70.9% | 72.7% | 74.5% | 71.6% | 96.5% | 69.5% | 62.1% | 
2 | COc1ccc(C(=S)N2CCN(c3cccc(Cl)c3)CC2)cc1 | 80.4% | 93.2% | 83.2% | 94% | 109% |  | 106% |  | 108% | 103%
3 | COc1cccc(NC(=O)c2sc3nc(C)c(C(C)=O)cc3c2N)c1 | 24.5% | 56.4% | 75.2% | 55.7% | 63.3% |  | 17.2% |  | 44.9% | 55.9%
4 | Cc1cc(N2CCOCC2)nc(N[C@@H]2CCC[C@H](Nc3ccnc4cc(Cl)ccc34)C2)n1 | -71.5% (active) | 49.9% | -84.5% (active) | -68.7% (active) | -61.7% (active) |  | 35.1% | -10.4% (active) | 2.9% (active) | 22.7%
5 | COc1ccc(-c2nc(SCC(=O)Nc3ccc(C(=O)/C=C/c4ccc(Cl)cc4)cc3)[nH]c(=O)c2C#N)cc1 | 100% | 95.7% | 89.1% | 102% | 98.9% | 82.8% | 101% | 94.2% | 84.4% | 
6 | COc1cc(C)c(C2C(C#N)=C(N)Oc3n[nH]c(-c4cccs4)c32)cc1C(C)C (stereo not given) | 102% | 97% | 98.7% | 98.2% | 108% |  | 93% | 81.5% | 79.4% | 103%
7 | COc1ccc2cc(-c3nn(-c4ccc(C(=O)O)cc4)cc3CO)ccc2c1 | 83.2% | 90.7% | 86.6% | 104% | 104% |  | 94.5% | 102% | 84.7% | 106%
8 | O=C1c2ccccc2OC=C(c2ccccc2)N1CCCCNc1ccc(S(=O)(=O)Nc2ncccn2)cc1 | 99.1% | 90% | 85.7% | 96.6% | 100% |  | 80.2% | 75.6% | 85.3% | 99.1%
9 | OC(COc1cccc2ccccc12)CN1CCN(c2ccccc2Cl)CC1 (stereo not given) | 44.6% | 102% | 85.1% | 100% | 102% |  | 90% |  | 107% | 105%
10 | CN(C)[C@@H]1C(=O)C(C(=O)NCc2nc3[nH]cnc(=S)c3[nH]2)=C(O)[C@@]2(O)C(=O)C3=C(O)c4c(O)cccc4[C@@](C)(O)[C@H]3C[C@@H]12 | 13.1% | 88.8% | 47.4% | 22.7% | 74% |  | 101% | 14.1% | 12.9% | 87.8%
11 | Nc1ccn(-c2ccc(Br)cc2)c(=O)n1 | 87.9% | 95.8% |  | 113% | 111% | 87.2% | 99.5% | -23.5% (active) | 107% | 115%
12 | COc1ccc(N=Nc2nccs2)c(O)c1 | 64.2% | 30.9% | 13.1% | 51.3% | 18.4% |  | 86.5% | 4.6% (active) | 4.68% (active) | 50.3%
13 | COc1ccc2c(c1)O/C(=C\c1cccc(OCC(=O)Nc3nc4c(s3)CCCC4)c1)C2=O | 82.5% | 90.2% |  | 115% | 97.4% | -100% (active) | 88.8% | -67.9% (active) | 25.3% | 53.8%
14 | C=C(C)C(=O)Nc1ccc(NC(C)C)cc1 | 53.5% | 115% | 100% | 138% | 125% |  | 101% |  | 128% | 121%
15 | CC1=C(O)C(=O)C(C(C#N)(C#N)C(C#N)C#N)C1 (stereo not given) | 83.9% | 95.3% | 94.3% | 105% | 106% |  | 97.1% |  | 100% | 100%
